# According to PubChem BioAssay (Tox21):
# Values joined by “and” are separate entries in the source; they are usually repeats but may differ in a detail not shown here. Equal values may be shown once. Inconclusive results are not listed. Entries that show only a call come without a potency. Active and inactive are the calls of the source. The call rests on the fitted dose curve; in most records, active means well fitted cell-killing curve with a large enough effect in the repeat runs; inconclusive means weak or mixed curves, or effect the other way; inactive means flat fitted curve, though single readings scatter.
# How the values were obtained:
# [1] = cAMP Responsive Elements (CRE) small molecule antagonists, cell-based qHTS assay: qHTS cell viability counter screen (AID 2060913); further: nearly all actives have a fitted effect of over 40% in size
# Method in brief: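 Steps: cells plated and held 18 hrs at 37 C/5% CO2; compounds and NKH477 (0.25 uM final) added; 3 hrs incubation; reporter substrate read; CellTiter-Glo added to measure cytotoxicity by luminescence.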
# [2] = cAMP Responsive Elements (CRE) small molecule agonists, cell-based qHTS assay: qHTS cell viability counter screen (AID 2060914);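 further: viability read after 3 h of compound exposure; nearly all actives have a fitted effect of over 50% in size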
# Method in brief: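 Cytotoxicity counter screen multiplexed with the CRE-bla reporter assay in HEK 293T cells: 3 h compound exposure at 37 °C, followed by CellTiter-Glo luminescence measured in the same wells.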
# Potency means the concentration at half of the fitted maximal effect.
SMILES,Potency [1],Potency [2],"viability change, negative = cytotoxic [1]","activity change, negative = cytotoxicity [2]"
Nc1ccc(Oc2ccc(N)c(N)c2)cc1,inactive,inactive,,
Cc1cccc(C(=O)O)c1O,inactive,inactive,,
CC(C)Cc1ccccc1,inactive,inactive,,
Cc1cc(C)c(C=O)c(C)c1,inactive,inactive,,
CC(=O)Nc1ccc(C(=O)CCl)cc1,inactive,inactive,,
F[B-](F)(F)F,inactive,inactive,,
ClC/C=C\CCl,inactive,inactive,,
CCCCCCS,inactive,inactive,,
Oc1ccc(CCNCCCCCCNCCc2ccccc2)cc1O,inactive,inactive,,
CC(C)CCCCCOC(=O)CCS,inactive,inactive,,
Clc1nc2ccccc2nc1Cl,inactive,inactive,,
COC(=O)C1=C(C)NC(C)=C(C(=O)OC(C)C)C1c1cccc2nonc12 (centres undefined),inactive,inactive,,
CC(C)NCC(O)c1ccc(NS(C)(=O)=O)cc1 (centres undefined),inactive,inactive,,
OCCN(CCO)CCN(CCO)CCO,inactive,inactive,,
COCC(=O)O,inactive,inactive,,
CCCCCCCCOc1ccc(C(=O)c2ccccc2)c(O)c1,inactive,inactive,,
CC(CNC1CCCCC1)OC(=O)c1ccccc1 (centres undefined),inactive,inactive,,
CCN(CC)CCOC(=O)c1ccc(N)cc1,inactive,inactive,,
COCCOC,inactive,inactive,,
N/C(=N\N=C\c1ccc(Cl)cc1)N/N=C/c1ccc(Cl)cc1,inactive,inactive,,
CCCCCCOC(=O)CCC,inactive,inactive,,
CCN(CC)CCN,inactive,inactive,,
O=C(O)c1ccccc1OP(=O)(O)O,inactive,inactive,,
O=Cc1ccc(F)c(Br)c1,inactive,inactive,,

SMILES,Potency [1],Potency [2],"viability change, negative = cytotoxic [1]","activity change, negative = cytotoxicity [2]"
O=c1[nH]c(=O)n([C@H]2CCCO2)cc1F,inactive,inactive,,
CC1=CC[C@@]23C[C@@H]1C(C)(C)[C@@H]2CC[C@H]3C,inactive,inactive,,
CC(C)=CCCC(C)C=O (centres undefined),inactive,inactive,,
[Cl][Eu]([Cl])[Cl],inactive,inactive,,
CN(C)C(=S)SC(=S)N(C)C,62.7 µM (active) and 3.2 µM (active),inactive,,
CCCCCC(CO)CCC (centres undefined),inactive,inactive,,
C[n+]1ccccc1/C=N/O,inactive,inactive,,
NS(=O)(=O)c1ccc(N2CCCCS2(=O)=O)cc1,inactive,inactive,,
Cc1ccc(S(=O)(=O)O)cc1C,inactive,inactive,,
CCCCCCCC/C=C\CCCCCCCC(=O)OC[C@@H](O)[C@H]1OC[C@H](O)[C@H]1O,inactive,inactive,,
CC(C)(C)NCC(O)COc1cccc2c1C[C@H](O)[C@H](O)C2 (some centres undefined),inactive,inactive,,
COc1cc2c(c(OC)c1OC)-c1ccc(OC)c(=O)cc1[C@@H](NC(C)=O)CC2,inactive,inactive,,
COc1ccc(C(=O)N2CCN(CC(=O)N3CCOCC3)CC2)cc1,inactive,inactive,,
O=C(O)c1cc(O)c(O)c(O)c1,inactive,inactive,,
COc1ccc2c(c1)c(CC(=O)OC/C=C(\C)CC/C=C(\C)CCC=C(C)C)c(C)n2C(=O)c1ccc(Cl)cc1,inactive,inactive,,
CC1=NN(c2ccc(S(=O)(=O)O)cc2)C(=O)C1,inactive,inactive,,
COC(=O)c1ccccc1Cl,inactive,inactive,,
CC(C)=CC1CC(C)CCO1 (centres undefined),inactive,inactive,,
CCCCCCCCOCCC#N,inactive,inactive,,
C[C@H](CCC(=O)O)[C@H]1CC[C@H]2[C@@H]3CC[C@@H]4C[C@H](O)CC[C@]4(C)[C@H]3CC[C@]12C,inactive,inactive,,
C[C@@H]1CN(c2c(F)c(F)c3c(=O)c(C(=O)O)cn(C4CC4)c3c2F)C[C@H](C)N1,,,-1.63% [at 18.9 µM] (inactive),-12.9% [at 18.9 µM] (inactive)
CCc1ccccc1,inactive,inactive,,
CN(C)C(=O)NC1(c2ccccc2)CCN(CCC[C@]2(c3ccc(Cl)c(Cl)c3)CCCN(C(=O)c3ccccc3)C2)CC1,,,-0.11% [at 18.9 µM] (inactive),-0.87% [at 18.9 µM] (inactive)
C=C(C)C(=O)OCC(C)O (centres undefined),inactive,inactive,,

SMILES,Potency [1],Potency [2],"viability change, negative = cytotoxic [1]","activity change, negative = cytotoxicity [2]"
C=CC(=O)NCOCCCC,inactive,inactive,,
CCC(=O)C1CC(C(C)C)CC=C1C (centres undefined),inactive,inactive,,
CCOC(=O)CC(O)(CC(=O)OCC)C(=O)OCC,inactive,inactive,,
O=S(=O)(O)c1ccc2cc(O)c(S(=O)(=O)O)cc2c1,inactive,inactive,,
Nc1ncn([C@H]2C[C@H](O)[C@@H](CO)O2)c(=O)n1,inactive,inactive,,
CC(=O)CC(c1ccc([N+](=O)[O-])cc1)c1c(O)c2ccccc2oc1=O (centres undefined),inactive,inactive,,
CC1(COc2ccc(CC3SC(=O)NC3=O)cc2)CCCCC1 (centres undefined),inactive,inactive,,
OCCSc1ccccc1,inactive,inactive,,
NC/C=C/C(=O)O,inactive,inactive,,
Cc1ccc2oc(=O)ccc2c1,inactive,inactive,,
COCCCOc1cc(C[C@@H](C[C@H](N)[C@@H](O)C[C@H](C(=O)NCC(C)(C)C(N)=O)C(C)C)C(C)C)ccc1OC,inactive,inactive,,
CNS(=O)(=O)c1cc(C(=O)N2CCC(CCN3C4CCC3CC(n3c(C)nc5ccccc53)C4)(c3cccc(F)c3)CC2)c(Cl)cc1F (centres undefined),inactive,inactive,,
CC[N+]1(CC)CCC(=C(c2ccccc2)c2ccccc2)C1C (centres undefined),inactive,inactive,,
O=c1c(O)c(-c2ccc(O)c(O)c2)oc2cc(O)cc(O)c12,inactive,inactive,,
OC12N=C(c3ccccc3)SC1Cc1cc(Cl)ccc12 (centres undefined),inactive,inactive,,
Clc1ccccc1-c1nc(-c2ccncc2)no1,inactive,inactive,,
CC/C(C)=N/O,inactive,inactive,,
O=C(OCCc1ccccc1)c1ccccc1,inactive,inactive,,
CN(C)C,inactive,inactive,,
CCCCC(CC)CO (centres undefined),inactive,inactive,,
CCCCN(CCCC)C(=S)SSC(=S)N(CCCC)CCCC,inactive,inactive,,
Cc1ccc(Cl)cc1Cl,inactive,inactive,,
OCC1(CO)COCOC1,inactive,inactive,,
Fc1ccccc1,inactive,inactive,,

SMILES,Potency [1],Potency [2],"viability change, negative = cytotoxic [1]","activity change, negative = cytotoxicity [2]"
N#Cc1ccc(C(c2ccc(C#N)cc2)n2cncn2)cc1,inactive,inactive,,
CC(=O)OC/C=C/c1ccccc1,inactive,inactive,,
O=CCc1ccccc1,inactive,inactive,,
NNC(=O)c1ccncc1,inactive,inactive,,
C/C=C/CO,inactive,inactive,,
CCCOCC(C)O (centres undefined),inactive,inactive,,
CN1C(CSCC(F)(F)F)Nc2cc(Cl)c(S(N)(=O)=O)cc2S1(=O)=O (centres undefined),inactive,inactive,,
O=C(O)/C=C/c1ccc(/C=C/C(=O)O)cc1,inactive,inactive,,
O=C1c2ccccc2CCc2ccccc21,inactive,inactive,,
O=S(=O)(O)c1cc(I)c(O)c2ncccc12,inactive,inactive,,
C=CC(=C)CCCC(C)(C)OC(C)=O,inactive,inactive,,
C#C[C@]1(OC(C)=O)CC[C@H]2[C@@H]3CCC4=C/C(=N/O)CC[C@@H]4[C@H]3CC[C@@]21CC,inactive,inactive,,
CCCCOCC(C)OCC(C)O (centres undefined),inactive,inactive,,
COc1cc2c(cc1OC)C(=O)C(CC1CCN(Cc3ccccc3)CC1)C2 (centres undefined),inactive,inactive,,
COc1nc(N)nc2c1ncn2[C@@H]1O[C@H](CO)[C@@H](O)[C@@H]1O,inactive,inactive,,
NCC1(Cc2noc(=O)[nH]2)CCCCC1,inactive,inactive,,
CCN(CC)CCNC(=O)COc1ccc(Cl)cc1,inactive,inactive,,
CCN(CCCCOC(=O)c1ccc(OC)c(OC)c1)C(C)Cc1ccc(OC)cc1 (centres undefined),inactive,inactive,,
C[C@@H]1CCN(C(=O)[C@H](CCCN=C(N)N)NS(=O)(=O)c2cccc3c2NC[C@H](C)C3)[C@@H](C(=O)O)C1,inactive,inactive,,
COc1ccc2c(c1OC)C(=O)O[C@@H]2[C@H]1c2c(cc3c(c2OC)OCO3)CCN1C,inactive,inactive,,
C=CCCCCCCC=C,inactive,inactive,,
CC(C)(O)C(=O)c1ccc(OCCO)cc1,inactive,inactive,,
O=C(Oc1cccc2cccnc12)c1ccccc1,inactive,inactive,,
Cc1ccc(O)c(N)c1,inactive,inactive,,

SMILES,Potency [1],Potency [2],"viability change, negative = cytotoxic [1]","activity change, negative = cytotoxicity [2]"
CCc1c(C(=O)O)c(=O)cnn1-c1ccc(Cl)cc1,inactive,inactive,,
N[C@@H]1CONC1=O,inactive,inactive,,
Nc1ccc(C(=O)O)c(O)c1,inactive,inactive,,
CCCCOC(=O)c1ccccc1,inactive,inactive,,
O=C1N=C(O)CN1/N=C/c1ccc(-c2ccc([N+](=O)[O-])cc2)o1,inactive,inactive,,
CCCO[Si](OCCC)(OCCC)OCCC,inactive,inactive,,
CC(=O)OCC(C)OC(C)=O (centres undefined),inactive,inactive,,
O=c1[nH]cnc2[nH]ncc12,inactive,inactive,,
CN(C)CCCCCCN(C)C,inactive,inactive,,
CC(=O)OCC(CCn1cnc2cnc(N)nc21)COC(C)=O,inactive,inactive,,
CCOCC(C)O (centres undefined),inactive,inactive,,
CN1CCC(OC(c2ccccc2)c2ccccc2)CC1,inactive,inactive,,
CC(=O)CCc1ccccc1,inactive,inactive,,
CCCCCCCCCCCC(=O)OCC(C)OC(=O)CCCCC(=O)O (centres undefined),inactive,inactive,,
NCCNc1cccc2ccccc12,inactive,inactive,,
O=C(/C=C/c1ccc(O)c(O)c1)O[C@@H]1C[C@@](OC(=O)/C=C/c2ccc(O)c(O)c2)(C(=O)O)C[C@@H](O)[C@@H]1O,inactive,inactive,,
CC/C=C\CCOC(=O)c1ccccc1O,inactive,inactive,,
Cc1cc(Cc2cc(C)cc(C(C)(C)C)c2O)c(O)c(C(C)(C)C)c1,54.8 µM (active) and 40.3 µM (active),34.6 µM (active) and 54.5 µM (active),,
CC1(C)S[C@@H]2[C@H](NC(=O)[C@H](N)c3ccccc3)C(=O)N2[C@H]1C(=O)O,inactive,inactive,,
NCCNCCN,inactive,inactive,,
Cc1ncc([N+](=O)[O-])n1CC(C)O (centres undefined),inactive,inactive,,
